Test results as given in PubChem BioAssay AID1578 (Sanford-Burnham Center for Chemical Genomics, 2009).
Among all 290,000 compounds or so, about 3,000 (1%) were called active. No stated cut-off is given here; in the data, active means inhibition mostly above about 36% (no sharp cut-off); inactive means mostly below about 34%. The entries come from a sample that favours actives as a whole.

test: inhibition of NOD1-driven NF-kB reporter – cell-based, luminescence, uHTS, primary screen (AID 1578); conditions: NOD1-driven NF-kB luciferase reporter cells, at 4 µM, hits give high values;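 further: HEK-293T reporter cells stimulated with the NOD1 agonist gamma-tri-DAP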

Compound | inhibition
CC(Sc1nc(N)cc(=O)[nH]1)C(=O)NC1CCCCC1 (configuration not stated) | -12% (inactive)
Cc1ccc2nc(SCc3ccccc3)c(C=O)c(=O)n2c1 | -41.8% (inactive)
COc1cc(/C=N/Nc2nc(-c3ccc(S(=O)(=O)N(C)C)cc3)cs2)ccc1O | 31.8% (active)
O=C(O)Cc1ccc(NC(=O)Cc2ccc3ccccc3c2)cc1 | -30.6% (inactive)
CN1CCN(C(=O)C2CCCN(S(=O)(=O)c3ccc(F)cc3)C2)CC1 (configuration not stated) | -7.3% (inactive)
CCOc1ccccc1NC(=O)Nc1ccc2c(c1)OCO2 | -52.1% (inactive)
O=C(Nc1ccc(N2CCCCC2)cc1)c1ccccn1 | 89.3% (active)
COCCN(Cc1cc2cc(C)ccc2n2nnnc12)C(=S)Nc1ccccc1C | 52.2% (active)
COc1cc(COc2ccc3c(C)c(CCC(=O)O)c(=O)oc3c2)cc(OC)c1OC | -4.2% (inactive)
O=C(CN1C(=O)COc2ccccc21)NCCN1CCOCC1 | -38% (inactive)
Cc1ccc(NC(=O)c2sc3ccccc3c2Cl)nc1 | -21.7% (inactive)
OCCN1CCN(CC(O)COCCOc2ccc(Br)cc2)CC1 (configuration not stated) | 62.2% (active)
O=C(NCc1cccnc1)c1ccc(-c2cccc(Cl)c2Cl)o1 | 40.8% (active)
CCOc1ccc(CNC(=O)CCCC(=O)n2ncc3cc(C)ccc32)cc1 | -10.4% (inactive)
Cc1ccc2c(Cl)cc(Cl)c(OCC(=O)NC(C)(C)C)c2n1 | -11.5% (inactive)
COc1ccc(CCNC(=O)c2ccccc2NC(=O)C2=C(C)OCCS2)c(OC)c1 | 51.1% (active)
Cc1ccc(CNC(=O)C2CCC(=O)N2Cc2ccc(C)cc2)cc1 (configuration not stated) | 0.2% (inactive)
CCc1c(C)c(C#N)c2nc3ccccc3n2c1Cl | 62.6% (inactive)
O=S(=O)(c1ccccc1)N1CCC2(CC1)OCCO2 | -41.5% (inactive)
COc1ccc(CNC(=O)c2ccc3ccccc3n2)cc1 | -33.9% (inactive)
Cc1cc(C(=O)O)sc1C | -16.5% (inactive)
CC(=O)/C(=C/c1ccccc1)C(=O)Nc1ccccc1C | 35.2% (inactive)
Cc1nc2cc(NC(=O)Nc3cccc4ccccc34)ccc2n1C | -27.6% (inactive)
COc1cccc(-c2cc(C(F)(F)F)nc(-n3cccn3)n2)c1 | -19.7% (inactive)
Cc1noc(-c2ccccc2)c1NC(=O)Nc1ccccc1 | 2% (inactive)
Cc1cccc(NC(=O)Nc2ccc(C#N)cc2)n1 | 62.7% (active)

Compound | inhibition
COC(=O)c1ccc(-n2cncn2)c([N+](=O)[O-])c1 | -23.5% (inactive)
CCOc1ccc(NC(c2ccccc2)P(=O)(OC)OC)cc1 (configuration not stated) | 73.2% (active)
CCOC(=O)C1=C(COC(=O)/C=C/c2ccccc2Cl)NC(=O)NC1C (configuration not stated) | -17.4% (inactive)
O=C(O)CC(NC(=O)C1CCCCC1)c1ccc(OC2CCCC2)cc1 (configuration not stated) | 65.3% (active)
O=C(Cc1ccc([N+](=O)[O-])cc1)N1CCN=C1SCc1ccccc1 | -5% (inactive)
O=C(NCCCn1ccnc1)c1ccc(Cl)c(Cl)c1 | 3.9% (inactive)
CC(C)(C)c1ccc(/C=N/Nc2cccc(C(=O)O)c2)cc1 | -13.1% (inactive)
COc1ccc(-c2cc(-c3ccccc3)c(C#N)c(S(C)(=O)=O)n2)cc1 | 19.6% (inactive)
O=C(CCl)N(c1ccccc1)C1CCCCC1 | 34.4% (inactive)
COc1nc(NC(C)(C)C)nc(Oc2ccc(=O)n(-c3ccccc3)n2)n1 | -3.3% (inactive)
CCn1cc(/C=N/NC(=O)c2cc3c(ccc4ccccc43)o2)c2ccccc21 | 32% (inactive)
Cc1ccc(-n2c(-c3ccccc3)c[n+]3c2CCC3)cc1 | 9.5% (inactive)
N#CCS(=O)(=O)c1ccccc1 | -5.7% (inactive)
COc1ccc(S(=O)(=O)N(C)C)cc1NC(=O)COC(=O)CC1CCCC1 | 41.4% (active)
O=c1c2sc3nc(N4CCOCC4)c4c(c3c2ncn1CCc1ccccc1)CCCC4 | 45.8% (inactive)
CCOc1ccc(NC(=O)CS(=O)CC(=O)N(CC(=O)NC(C)(C)C)C2CCCC2)cc1 (configuration not stated) | -23.1% (inactive)
CN(C(=O)CC1C(=O)NCCN1Cc1cccc(F)c1F)C1CCOCC1 (configuration not stated) | -24.4% (inactive)
Cc1ccccc1CN1CCc2cc([N+](=O)[O-])ccc21 | 58.2% (active)
O=C(Nc1nc(-c2ccccc2)cs1)c1ccc(N2CCOCC2)c([N+](=O)[O-])c1 | 104% (active)
Cc1ccc(C(=O)N2CCc3ccccc32)o1 | -15.8% (inactive)
CC(C)CC(C(=O)N1CCc2ccccc2C1)N1C(=O)c2ccccc2C1=O (configuration not stated) | 5.4% (inactive)
Cc1ccc(CN2CCSc3ccc(C(=O)N4CCN(c5ncccn5)CC4)cc32)cc1 | 34.2% (active)
CC1CN(C(=O)COC(=O)c2cc(Cl)ccc2[N+](=O)[O-])CC(C)O1 (configuration not stated) | -25.3% (inactive)
CCOCCn1c(=NC(=O)/C=C/c2ccccc2Cl)sc2cc(NC(C)=O)ccc21 | 18.1% (inactive)
CC(C)C(=O)Nc1ccc(Cl)cc1-c1nc2ccccc2[nH]c1=O | 34.6% (inactive)
Cc1ccc(C(=O)N/C(=C\c2cccc([N+](=O)[O-])c2)C(=O)OCN2C(=O)c3ccccc3C2=O)cc1 | -36.4% (inactive)

Compound | inhibition
CC1(C)OC2OC(C(=O)N/N=C/c3ccccc3F)C3OC(C)(C)OC3C2O1 (configuration not stated) | -13.7% (inactive)
COc1cccc(-c2nc(C(=O)NCC3CCCO3)cc3c2[nH]c2ccccc23)c1 (configuration not stated) | 51.4% (inactive)
C[C@@H]1C=C(C(=O)NCc2ccccc2)O[C@H](OCc2ccc(CO)cc2)C1 | -6.2% (inactive)
O=[N+]([O-])c1cc(S(=O)(=O)N2CCCC2)ccc1N/N=C1/CCCc2ccccc21 | 13.3% (inactive)
Cc1cc(N=CC2=C(O)CC(C)(C)CC2=O)no1 | 13.1% (inactive)
COc1cccc(/C=N/Nc2ncccc2[N+](=O)[O-])c1OC | 39.6% (active)
COc1ccc(-c2noc(N3CCC(C(=O)NCc4ccc(F)cc4)CC3)n2)cc1 | -38.2% (inactive)
COc1ccc2[nH]c(C(=O)O)c(NS(=O)(=O)c3ccc(C)c(C)c3)c2c1 | -3.1% (inactive)
COc1ccc(-c2nsc3c(N4CCCC4)ncnc23)cc1 | 37.5% (inactive)
COc1cc(OC)cc(C(=O)N[C@H](C(=O)OCC(=O)Nc2ccc(F)c(F)c2)C(C)C)c1 | -11.6% (inactive)
CC(=O)/C(N=Nc1cccc(C(F)(F)F)c1)=C(\C)O | -26.4% (inactive)
Cc1ccc(S(=O)(=O)/N=C(/Nc2ccc3[nH]c(=O)[nH]c3c2)c2ccc(F)cc2)cc1 | 3.8% (inactive)
COc1ccc(-c2csc(Nc3ccc(O)cc3)n2)cc1 | 56.7% (active)
COc1ccc(CNC(=O)CN(C(=O)CCC(=O)Nc2ccccn2)c2ccc3c(c2)OCO3)cc1 | -19.9% (inactive)
O=C(CCCN1C(=O)/C(=C\c2cccs2)SC1=S)Nc1ccccn1 | 4.3% (inactive)
COc1ccc(C2CC(c3ccc4ccccc4c3OC(C)=O)=NN2C(C)=O)cc1 (configuration not stated) | -2.5% (inactive)
CC1CCCC(C)N1C(=O)c1cc(-c2cccs2)on1 (configuration not stated) | -28.6% (inactive)
N#CC(=C1N=c2ccccc2=N1)c1c(O)[nH]c2ccccc12 | 20% (inactive)
CCN(CC)C(=S)Sc1c(-c2ccccc2)c2cc(Cl)ccc2[nH]c1=O | 78.1% (active)
CCCCNC(=O)[C@@H]1CSC2c3ccccc3C(=O)N21 (some centres not stated) | -0.2% (inactive)
O=c1[nH]c2ccc(Cl)cc2c(-c2ccccc2)c1SC(=S)N1CCCCC1 | 47% (inactive)
COc1ccc(Cc2nc3ccc(C(=O)N4CCCC4)cc3o2)cc1OC | 1.3% (inactive)
NNC(=O)Cn1c(-c2ccccn2)nc2ccccc21 | -10.4% (inactive)
CCOC(=O)c1c(C)sc2c1N(C(C)=O)c1cc(Cl)ccc1S2 | 25.7% (inactive)
CCOC(=O)c1c(CSc2ccccc2)oc2ccc(O)cc12 | 98.6% (active)
Cc1cccc(NC(=O)Cn2c(O)c(N=NC(N)=S)c3ccccc32)c1 | -3.4% (inactive)

Compound | inhibition
Oc1c(Br)cc(Br)cc1C=Nc1cccnc1 | 67.4% (active)
CSc1ccc(C(=O)C2CCCN(C(=O)CN3CCOC3=O)C2)cc1 (configuration not stated) | -29.8% (inactive)
COc1cc(/C=N/O)cc(Br)c1OC | 6.6% (inactive)
CCOC(=O)c1ccc(NC(=O)CN2CCc3ccccc3C2)cc1 | -2.1% (inactive)
CCN1CCN(C(c2cccs2)C(C)NC(=O)C(=O)N2CCCCC2)CC1 (configuration not stated) | -23.8% (inactive)
Cc1nn(C)c(Cl)c1NC(=O)OCc1ccccc1 | -9.7% (inactive)
COc1ccc(-c2nc(CSCC(=O)NC3CCN(Cc4ccccc4)CC3)c(C)o2)cc1OC | -11.6% (inactive)
CC(C)(C)c1ccc(OCCNC(=S)NC(=O)c2cccnc2)cc1 | -17.1% (inactive)
O=C1N/C(=N\c2ccccn2)SC1Cc1ccc(Cl)cc1 (configuration not stated) | 103% (active)
O=C(NCc1nc(-c2ccc(C(F)(F)F)cc2)no1)Nc1cc(Cl)cc(Cl)c1 | 44.1% (active)
Cc1cc(C)c2c(C)nn(-c3ccccc3)c2n1 | -3.5% (inactive)
NNc1nc(-c2ccccc2)cc(-c2ccccc2O)n1 | 3.5% (inactive)
Cc1ccc(S(=O)(=O)CCSc2n[nH]c(=O)n2-c2ccccc2)cc1 | -6.8% (inactive)
O=C1CC(N2CCC(c3nc4ccccc4[nH]3)CC2)C(=O)N1Cc1ccccc1 (configuration not stated) | -24.3% (inactive)
COc1ccc(S(=O)(=O)NC(Cc2ccccc2)C(=O)O)cc1 (configuration not stated) | -1.3% (inactive)
O=C(Nc1ccc(Cl)cc1)c1cc2c(cc1O)[nH]c1ccccc12 | 43.7% (active)
CN1CCN(CCCNC(=O)Cn2nc(-c3ccccc3)ccc2=O)CC1 | -20.1% (inactive)
OCCN(CC#CCC(O)(c1ccccc1)C1CCCC1)CCO (configuration not stated) | -2% (inactive)
COc1ccc2c(=O)c(Oc3ccc(C(=O)O)cc3)c(C(F)(F)F)oc2c1 | 47.7% (active)
CCn1c(=N)n(CC(=O)C(C)(C)C)c2ccccc21 | 1.2% (inactive)
CCCCCn1c(C)c2c(OCC)cccc(=O)c2c1C | -1% (inactive)
COc1cccc(C(=O)NCc2ccc3c(c2)OCO3)c1OC | -33% (inactive)
CC(=O)c1ccc(S(=O)c2ccccc2)cc1 (configuration not stated) | -22.4% (inactive)
Cc1ccc(S(=O)(=O)N2Cc3ccccc3CC2C(=O)Nn2cnnc2)cc1 (configuration not stated) | -8.2% (inactive)
